# The entries come from a sample that favours hits as a whole.
# IDE exosite FP: displaces the probe from the exo-site of human IDE | purified IDE, FL-6b probe fluorescence polarization; hits give low values | actives 6.3% (n = 17,000) | z-score at 20 µM | AID 1259349 | P14735;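 active = z-score of -3 or lower, meaning strong loss of probe binding signal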;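 note: His-tagged human IDE residues 42-1019 made in E. coli with 30 nM FL-6b probe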
# * = called active by the depositor.
SMILES,IDE exosite FP
COc1ccc(-c2ccc([C@@H]3[C@H](CO)N4CCCCN(C(=O)Cc5ccncc5)C[C@@H]34)cc2)cc1,-2.3
COc1ccc(C#Cc2ccc([C@@H]3[C@@H](CO)N4CCCCN(C(=O)Cc5cccnc5)C[C@H]34)cc2)cc1,-1.2
C/C=C/c1ccc(C2[C@@H]3CN(Cc4cccc(F)c4)C[C@H]2N3)cc1 (some centres not stated),3.4
COc1ccc(-c2ccc([C@H]3[C@H]4CN(C(=O)Cc5ccccc5)CCCCN4[C@H]3CO)cc2)cc1,2.8
O=C(Cc1ccccn1)N1CCCCN2[C@@H](CO)[C@@H](c3ccc(-c4ccc(F)cc4)cc3)[C@@H]2C1,1.7
O=C(Cc1ccccn1)N1CCCCN2[C@@H](CO)[C@H](c3ccc(Br)cc3)[C@@H]2C1,-0.37
COCC#Cc1ccc([C@@H]2[C@@H](CO)N3CCCCN(C(=O)Cc4ccccn4)C[C@@H]23)cc1,-0.26
O=C(Cc1cccnc1)N1CCCCN2[C@@H](CO)[C@@H](c3ccc(/C=C/c4ccccc4)cc3)[C@@H]2C1,-8.3*
Cc1ccccc1-c1ccc([C@@H]2[C@H]3CN(C(=O)Cc4ccccn4)CCCCN3[C@H]2CO)cc1,-10*
C/C=C/c1ccc([C@H]2[C@H]3CN(C(=O)Cc4cccnc4)CCCCN3[C@H]2CO)cc1,1.2
O=C(Cc1ccncc1)N1CCCCN2[C@@H](CO)[C@@H](c3ccc(C#CC4(O)CCCC4)cc3)[C@@H]2C1,2.8
CC(C)CC#Cc1ccc([C@H]2[C@@H](CO)N3CCCCN(C(=O)Cc4ccccn4)C[C@H]23)cc1,2.8
CCCNC(=O)N1[C@@H]2Cn3c(ccc(-c4ccccc4OC)c3=O)[C@H]1[C@@H](C(=O)OC)[C@@H]2CO,0.76
O=C(Cc1ccccn1)N1CCCCN2[C@@H](CO)[C@H](c3ccc(-c4ccccc4)cc3)[C@@H]2C1,1.9
COc1ccc(-c2ccc([C@@H]3[C@H](CO)N4CCCCN(C(=O)Cc5ccccc5)C[C@@H]34)cc2)cc1,-3.1*
O=C(Cc1cccnc1)N1CCCCN2[C@H](CO)[C@@H](c3ccc(/C=C/c4ccccc4)cc3)[C@H]2C1,-9.4*
O=C(Cc1ccccn1)N1CCCCN2[C@H](CO)[C@@H](c3ccc(-c4ccccc4F)cc3)[C@@H]2C1,-4.7*
COc1ccc(C#Cc2ccc([C@@H]3[C@H](CO)N4CCCCN(C(=O)Cc5cccnc5)C[C@@H]34)cc2)cc1,4.6
Cc1ccccc1-c1ccc([C@H]2[C@H]3CN(C(=O)Cc4ccccn4)CCCCN3[C@H]2CO)cc1,-0.98
COc1ccc(C#Cc2ccc([C@H]3[C@@H](CO)N4CCCCN(C(=O)Cc5ccncc5)C[C@@H]34)cc2)cc1,-4.8*
O=C(Cc1ccccc1)N1CCCCN2[C@H](CO)[C@@H](c3ccc(-c4ccccc4)cc3)[C@@H]2C1,0.45
O=C(Cc1ccccn1)N1CCCCN2[C@H](C1)[C@H](c1ccc(-c3ccccc3)cc1)[C@@H]2CO,-2.4
O=C(Cc1ccccn1)N1CCCCN2[C@H](CO)[C@H](c3ccc(Br)cc3)[C@H]2C1,-0.15
C/C=C/c1ccc(C2[C@@H]3CN(C(=O)C4CCOCC4)C[C@H]2N3)cc1 (some centres not stated),0.24
COc1ccc(C#Cc2ccc([C@H]3[C@H]4CN(C(=O)Cc5cccnc5)CCCCN4[C@H]3CO)cc2)cc1,-4*
SMILES,IDE exosite FP
CCCC#Cc1ccc([C@@H]2[C@H](CO)N3CCCCN(C(=O)Cc4ccccn4)C[C@@H]23)cc1,-2
OC[C@@H]1[C@@H]2c3ccccc3NC[C@@H]2N1Cc1cccnc1,1.1
O=C(Cc1cccnc1)N1CCCCN2[C@H](C1)[C@@H](c1ccc(/C=C/c3ccccc3)cc1)[C@@H]2CO,-9.2*
C/C=C/c1ccc([C@H]2[C@@H](CO)N3CCCCN(C(=O)Cc4cccnc4)C[C@H]23)cc1,-0.57
COc1ccccc1CN1[C@H](CO)[C@@H](c2ccccc2)C12CN(C(=O)Cc1ccccc1)C2,2.2
O=C(Cc1ccccn1)N1CCCCN2[C@H](CO)[C@@H](c3ccc(-c4ccccc4)cc3)[C@H]2C1,-0.097
O=C1CNC[C@H]2[C@H](c3ccc(Br)cc3)[C@@H](CO)N12,-0.15
O=C(Cc1cccnc1)N1CCCCN2[C@H](C1)[C@@H](c1ccc(C#CC3(O)CCCC3)cc1)[C@@H]2CO,3.1
CCCC#Cc1ccc([C@@H]2[C@H]3CN(C(=O)Cc4ccccn4)CCCCN3[C@H]2CO)cc1,-1.7
COc1ccc(C#Cc2ccc([C@@H]3[C@@H](CO)N4CCCCN(C(=O)Cc5cccnc5)C[C@@H]34)cc2)cc1,2.7
COc1ccc(C#Cc2ccc([C@@H]3[C@@H](CO)N4CCCCN(C(=O)Cc5ccncc5)C[C@@H]34)cc2)cc1,0.35
C/C=C/c1ccc([C@@H]2[C@H](CO)N3CCCCN(C(=O)Cc4cccnc4)C[C@@H]23)cc1,-0.6
COc1cccc(-c2ccc([C@@H]3[C@@H](CO)N4CCCCN(C(=O)Cc5ccncc5)C[C@H]34)cc2)c1,0.079
N#Cc1ccc(-c2ccc([C@@H]3[C@H]4CN(C(=O)Cc5ccccc5)CCCCN4[C@H]3CO)cc2)cc1,0.54
COc1ccc(-c2ccc([C@H]3[C@@H](CO)N4CCCCN(C(=O)Cc5ccncc5)C[C@H]34)cc2)cc1,0.98
C/C=C/c1ccc([C@@H]2[C@@H](CO)N3CCCCN(C(=O)Cc4cccnc4)C[C@@H]23)cc1,0.079
O=C(Cc1cccnc1)N1CCCCN2[C@H](CO)[C@H](c3ccc(/C=C/c4ccccc4)cc3)[C@H]2C1,-11*
C/C=C/c1ccc([C@H]2[C@H](CO)N3CCCCN(C(=O)Cc4cccnc4)C[C@@H]23)cc1,-1.1
COc1ccc(C#Cc2ccc([C@@H]3[C@H]4CN(C(=O)Cc5ccncc5)CCCCN4[C@H]3CO)cc2)cc1,-0.35
Cc1ccccc1-c1ccc([C@H]2[C@@H](CO)N3CCCCN(C(=O)Cc4ccccn4)C[C@H]23)cc1,-14*
N#Cc1cccc(-c2ccc([C@H]3[C@H]4CN(C(=O)Cc5cccnc5)CCCCN4[C@H]3CO)cc2)c1,-0.13
CCCC#Cc1ccc([C@H]2[C@@H](CO)N3CCCCN(C(=O)Cc4ccccn4)C[C@@H]23)cc1,4
N#Cc1cccc(-c2ccc([C@H]3[C@@H](CO)N4CCCCN(C(=O)Cc5cccnc5)C[C@H]34)cc2)c1,-0.22
COc1ccc(C#Cc2ccc([C@H]3[C@H](CO)N4CCCCN(C(=O)Cc5cccnc5)C[C@@H]34)cc2)cc1,-1.4
O=C(Cc1ccccn1)N1CCCCN2[C@H](CO)[C@H](c3ccc(-c4ccccc4)cc3)[C@@H]2C1,-0.96
O=C(Cc1cccnc1)N1CCCCN2[C@H](CO)[C@@H](c3ccc(C#CC4CCCC4)cc3)[C@H]2C1,1.5
O=C(Cc1cccnc1)N1CCCCN2[C@@H](CO)[C@@H](c3ccc(C#CC4CCCC4)cc3)[C@@H]2C1,0.5
c1cncc(-c2ccc(C3[C@H]4CNC[C@@H]3N4CC3CC3)cc2)c1 (some centres not stated),-0.89
CC(C)CC#Cc1ccc([C@@H]2[C@@H](CO)N3CCCCN(C(=O)Cc4ccccn4)C[C@@H]23)cc1,5.1
O=C(Cc1ccccn1)N1CCCCN2[C@@H](CO)[C@H](c3ccc(C#Cc4ccccc4)cc3)[C@@H]2C1,-7.3*

# Screening results: PubChem, Broad Institute
